TLR9-MyD88 inh = inhibitors of TLR9-MyD88 association in cells, primary screen, cell-based, CHO, BLA complementation, fluorescence. CCF4 FRET ratio. 340,000 tested, 0.21% active. inhibition, % at 4.98 µM. Toll-like receptor 9 (Homo sapiens) + Myeloid differentiation primary response protein …;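 active = inhibition above the mean over all tested compounds plus 3 SD, cut at about 21% in these data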;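 also: 0% = DMSO only wells and 100% = clavulanate BLA inhibitor control wells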
HTR2A ag = mouse Htr2a agonists via beta-arrestin recruitment, primary screen, cell-based, luminescence | 5-hydroxytryptamine receptor 2A (Mus musculus), P35363 | CHO-K1 mHTR2A beta-arrestin complementation; percent of 30 µM serotonin response | activation, % at 7.6 µM | 360,000 tested, 0.66% active | AID 624169, 2012;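 active = activation above a run cutoff, the mean activation of all tested compounds plus 3 SD, cut at about 14% in these data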;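 also: 0% = plate median of compound wells and 100% = 30 µM serotonin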
TLR4 MyD88 comp = inhibitors of TLR4-MyD88 association in cells, primary screen, cell-based, HeLa CL3-4, BLA complementation, FRET ratio; HeLa CL3-4 TLR4/MyD88 BLA complementation; inhibition, % at 8.4 µM; 200,000 tested, 0.18% active; in the data active = inhibition above about 25%;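 also: 0% = vehicle and 100% = reference inhibitor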
ANO1 block = TMEM16A chloride channel inhibitors, primary screen, cell-based, HTS | HEK293 TMEM16A/YFP iodide influx fluorescence, ionomycin | 310,000 tested, 1.2% active | normalized B-score (activity score, 25-100; higher = stronger inhibition) at 10 µM | Anoctamin-1 (Mus musculus), Q8BHY3 | AID 588511, 2011;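 active = ratio plate-corrected score three or more library SD toward inhibition, starting fluorescence score within five deviations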;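 also: score derived from kinetic fluorescence span divided by baseline fluorescence per well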
TMEM16A act = TMEM16A chloride channel activators or potentiators, primary screen, cell-based, HTS | AID 623877, 2012 | 340,000 tested, 0.3% active | HEK293 TMEM16A/YFP-H148Q/I152L, iodide quench fluorescence; stronger effect = lower value | B-score at 10 µM;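 active = fluorescence-ratio B-score plate-corrected deviation score at least 3 library SD below zero, with starting fluorescence score within 5 deviations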;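 also: channel opened by trigger with iodide after compound preincubation; score built on the fluorescence ratio of max minus min over baseline; more negative score means more quench and so TMEM16A activation or potentiation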
NOD2-RIPK2 inh = NOD2-RIPK2 binding disruptors in cells, primary screen, fluorescence, CHO cells, BLA complementation; Receptor-interacting serine/threonine-protein kinase 2 (Homo sapiens), O43353; CCF4 ratio; inhibition, % at 4.98 µM; 360,000 tested, 0.38% active; AID 624267, 2012; in the data active = inhibition above about 21%;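 also: 0% = vehicle only and 100% = reference blocker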
TMEM16A reconf = TMEM16A chloride channel inhibitors, confirmation, cell-based, re-confirmation | shares compounds with ANO1 block | HEK293 TMEM16A/YFP-H148Q, iodide quench fluorescence; ionomycin added to raise cell calcium | AID 652189, 2013 | inhibition, % at 10 µM | 2,300 tested, 39% active;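 active = mean duplicate percent inhibition, scaled so buffer wells are 0 and the reference blocker 100, over three buffer SD above buffer mean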
TMEM16A Ca cntr = calcium mobilization in TMEM16A/YFP HEK293 cells, confirmation, counter-screen for TMEM16A inhibitor project; shares compounds with ANO1 block; Fluo4 calcium mobilization; calcium response (% of ionomycin), % at 10 µM; 2,300 tested, 2% active; AID 652231, 2013;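 active = duplicate-averaged calcium signal over 20% of the ionomycin maximum, relative to buffer baseline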;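 also: each well's signal is peak minus trough fluorescence divided by its pre-addition baseline; 0% = buffer wells and 100% = ionomycin wells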
YFP-HEK293 quench = iodide YFP quench changes in parental YFP-HEK293, counter-screen for TMEM16A inhibitor project, cell-based. ionomycin. YFP ratio F(max-min)/F0 at 10 µM. 2,300 tested, under 10 active. AID 652233, 2013. shares compounds with ANO1 block;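 active = yellow fluorescent protein signal ratio exceeding the buffer control mean by over 5 SD of those controls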;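 also: ratio is mean of duplicate wells from kinetic YFP trace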
ClC-1 inh = ClC-1 chloride channel inhibition, selectivity assay for TMEM16A inhibitor project, cell-based, voltage-dependent ClC-1. shares compounds with ANO1 block. ratio percent, % at 10 µM. 2,300 tested, under 10 active. CHO ClC-1-YFP, iodide influx fluorescence quench; iodide control reads 0, buffer control 100;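 active = duplicate-mean ratio percent above the mean of iodide-only control wells, which defines zero, plus 5 of their SD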;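 also: higher percent means stronger block of ClC-1 iodide influx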
Starred values were filed as active, the others as inactive; i = inactive; · = no result shown. Hits are enriched below; roughly 2.4% of the tested compounds scored in any of these assays.

SMILES	TLR9-MyD88 inh	HTR2A ag	TLR4 MyD88 comp	ANO1 block	TMEM16A act	NOD2-RIPK2 inh	TMEM16A reconf	TMEM16A Ca cntr	YFP-HEK293 quench	ClC-1 inh
Cc1ccc(C(=O)NN=C2CCCC2)cc1C	5	-8	·	i	i	-5	·	·	·	·
CCOC(=O)c1cn2nc(Oc3ccc(C#N)cc3)ccc2n1	-9	-1	·	i	i	5	·	·	·	·
COc1ccc(C(=O)/C=C/c2ccc(O)cc2)c(O)c1CC=C(C)C	5	-13	-6	i	i	3	·	·	·	·
CCOc1ccc2[nH]c(C)cc(=O)c2c1	-2	5	-13	i	i	-10	·	·	·	·
CCCNC(=O)C1CC(=O)N(c2ccc(OCC)cc2)C1 (configuration not stated)	4	4	-5	i	i	0	·	·	·	·
Cc1noc(C)c1COc1cccc(C(=O)OCCOc2ccc(F)cc2)c1	-12	-7	-7	100*	i	-12	i	i	-1	-12
Cc1ccc(S(=O)(=O)Nc2nc3ccccc3nc2NCc2ccco2)cc1C	0	4	-6	100*	i	-25	i	i	-0.97	-15
CC(C)COc1ccc(C2NC(=O)NC2=O)cc1 (configuration not stated)	-1	0	0	100*	i	1	i	i	-0.92	-3
CC(C)OC(=O)C1C2C=CC3(CN(C(C)c4ccc(Br)cc4)C(=O)C13)O2 (configuration not stated)	5	1	-5	25*	i	5	i	i	-1.2	-14
CCOC(=O)N1CCN(C(=O)C2CCCN(Cc3nc(-c4ccc(Cl)cc4)oc3C)C2)CC1 (configuration not stated)	4	0	6	25*	i	-5	i	i	-0.98	-8
COC(=O)c1ccccc1NC(=O)/C=N/O	8	0	-4	i	i	5	·	·	·	·
O=C(COC(=O)CNC(=O)c1ccccc1Cl)NC1CC1	-9	-2	·	·	i	-8	·	·	·	·
CCC(=O)Nc1ccc(N2CCN(C(=O)c3ccco3)CC2)c(Cl)c1	-14	-1	·	·	i	4	·	·	·	·
Cc1cccc(OCCCCc2c(C)n[nH]c2C)c1C	-2	-2	7	100*	i	-4	i	i	-1.1	-16
CC(NC(=S)NC1CCCCC1)c1ccc(C(C)(C)C)cc1 (configuration not stated)	-17	2	·	25*	i	2	i	i	-0.78	2
O=C(Nc1cccc(S(=O)(=O)c2cccc(NC(=O)c3ccco3)c2)c1)c1ccco1	-1	-5	·	25*	i	-7	20%*	i	-0.91	-14
CC(=O)c1ccc(C(=O)N2CCC(CO)(Cc3cccc(C(F)(F)F)c3)CC2)cc1	-6	1	-5	100*	i	10	i	i	-1.2	-6
Cc1ccc(CNC(=O)CC(C)S(=O)(=O)c2ccc3c(c2)NC(=O)C(C)S3)cc1 (configuration not stated)	6	-2	·	25*	i	4	22%*	i	-0.95	-8
O=S(=O)(Nc1nc2ccccc2nc1Cl)c1ccc(F)cc1	-4	-3	·	i	i	-5	·	·	·	·
CC(C)OC(=O)C(CC(=O)O)NCc1ccccc1 (configuration not stated)	3	1	9	i	i	-5	i	i	-0.97	-16
COc1ccc(NC(=S)Nc2ccc(F)cc2)c(OC)c1	3	1	-12	i	i	-4	·	·	·	·
Cc1c(C#N)c2ccccc2n1CC(=O)NCc1cccnc1	3	5	9	i	i	-12	·	·	·	·
Cc1cccc(-n2cnc3cc(C(=O)N4CCCCC4)ccc32)c1	5	-2	-11	25*	i	4	i	i	-1.1	0
Cc1nn(C(=O)c2ccc3c(c2)OCO3)c(N)c1-c1ccccc1	2	-3	-6	100*	i	11	i	i	-1	-2
O=[N+]([O-])c1cc(Cl)cc(/C=N/NC(=S)Nc2ccc(S(=O)(=O)N3CCOCC3)cc2)c1O	5	-6	·	25*	i	1	70%*	i	-0.73	4
SMILES	TLR9-MyD88 inh	HTR2A ag	TLR4 MyD88 comp	ANO1 block	TMEM16A act	NOD2-RIPK2 inh	TMEM16A reconf	TMEM16A Ca cntr	YFP-HEK293 quench	ClC-1 inh
N#C/C(=N\Nc1ccccc1Cl)C(=O)c1ccccc1	-1	0	0	100*	i	1	i	i	-0.83	-16
CCOC(=O)Cc1ccc(NC(=O)c2ccc(C(C)(C)C)cc2)cc1	-2	0	0	100*	i	2	32%*	i	-0.91	4
Fc1ccc(NC(=S)Nc2cccnc2)cc1Cl	7	-3	-6	25*	i	8	i	i	-0.81	-10
CC(=O)OCC(=O)C1(O)CCC2C3CC(C)C4=CC(=O)C=CC4(C)C3C(O)CC21C (configuration not stated)	·	3	·	·	·	-2	·	·	·	·
CCN(/C=N/c1sc2c(c1C#N)CCCCC2)CC	-1	2	-7	100*	i	0	i	i	-1.3	-9
CN(c1ccccc1)S(=O)(=O)c1ccc(C(=O)Nc2nnc(-c3ccc(F)cc3)o2)cc1	·	·	-3	100*	·	·	18%*	i	-1	-8

Screens: PubChem BioAssay, several laboratories
